# Hits are enriched below; roughly 21% of the tested compounds scored in any of these assays.
# RORgamma inh: inhibitors of mouse ROR gamma transcriptional activity. AID 2551. 5.4% of 310,000 active. Drosophila S2 Gal4-RORgamma UAS-luciferase reporter, 20 h. Potency, µM (top dose mostly 53.6 µM), for inactives: at the top dose activity change, negative = inhibition, hits mostly inhibitors. P51450; also: potency is read from the fitted curve at half-maximal effect; nearly all actives have a fitted effect of over 60% in size
# Target sequence (P51450 whole entry, looked up, the tested form may be a part): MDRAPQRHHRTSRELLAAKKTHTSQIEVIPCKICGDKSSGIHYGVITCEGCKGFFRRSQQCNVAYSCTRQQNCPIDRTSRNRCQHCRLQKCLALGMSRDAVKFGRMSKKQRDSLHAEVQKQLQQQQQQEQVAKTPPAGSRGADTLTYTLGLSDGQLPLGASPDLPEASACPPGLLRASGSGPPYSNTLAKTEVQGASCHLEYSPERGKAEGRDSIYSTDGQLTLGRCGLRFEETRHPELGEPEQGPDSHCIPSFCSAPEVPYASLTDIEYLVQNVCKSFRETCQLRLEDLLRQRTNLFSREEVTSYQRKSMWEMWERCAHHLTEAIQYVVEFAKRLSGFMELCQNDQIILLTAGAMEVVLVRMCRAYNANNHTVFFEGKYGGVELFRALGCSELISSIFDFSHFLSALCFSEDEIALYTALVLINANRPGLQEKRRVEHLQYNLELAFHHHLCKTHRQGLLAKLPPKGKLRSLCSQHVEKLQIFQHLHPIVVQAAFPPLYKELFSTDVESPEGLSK
#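 ROR gamma transcriptional activity was tracked as Gal4-UAS luciferase output in stably transfected Drosophila Schneider cells, with compound added 1 hr before 700 uM copper sulfate induction and a 20 hr ambient-temperature incubation.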
# Gal4-VP16 FLuc: Gal4-VP16 reporter inhibition counter-screen; Drosophila S2 Gal4-VP16 UAS-luciferase, luminescence, 20 h; Potency, µM (series often up to 53.6 µM), without a hit: at the highest dose activity, negative = inhibition, hits mostly inhibitors; 3.5% of 310,000 active; AID 2546;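 also: Gal4-VP16 expression switched on by copper sulfate through the metallothionein promoter; potency is read from the fitted curve at half-maximal effect; nearly all actives have a fitted effect of over 50% in size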
# ELG1 DNA repair: blocks ELG1-dependent DNA repair in HEK293T cells; HEK293T ELG1-luciferase reporter, luminescence, 16 h; DNA damage induced by 5-fluorouridine; 2.3% of 330,000 active; Potency, µM (doses to about 46.1 µM), for the others: at the highest dose activity change, negative = inhibition, most hits filed as inhibitors; AID 504467; also: potency is read from the fitted curve at half-maximal effect; nearly all actives have a fitted effect of over 55% in size
#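 Quantitative HTS, concentration-response format. 2,000 cells/well co-treated with 5-fluorouridine and compound, 16 hr in 5% CO2 at 37 °C; ONE-Glo luminescence read after 30 min.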
# IL-1B inflam inh: blocks inflammasome-driven IL-1 beta release; 4.7% of 360,000 active; AID 743279; activity change, % at 57.5 µM; THP-1 LPS/ATP IL-1B secretion, AlphaLISA, 16 h; stronger effect = lower value; in the data active = activity change below about -50%; inconclusive = mostly about -30% to -49%
#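 Secreted IL-1B measured by AlphaLISA bead assay after 16 h compound exposure of THP-1 cells; compounds (final up to 57.5 uM) added 1 h before LPS (250 ng/mL) and ATP (1.25 mM) stimulation; lower signal means less secretion.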
# DT40 TDP1 no CPT: qHTS for Inhibitors of human tyrosyl-DNA phosphodiesterase 1 (TDP1): qHTS in cells in absence of CPT; DT40 Tdp1-/- hTDP1 cells, no CPT, ATP luminescence, 48 h; Potency, µM (highest dose often 46.2 µM), for inactives: top-dose activity change, negative = growth inhibition, hits mostly inhibitors; 15% of 420,000 active; also: potency is read from the fitted curve at half-maximal effect; nearly all actives have a fitted effect of over 55% in size
#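 Cells were dispensed at 400 per well, compounds added by pin tool, plates incubated ≥48 hr at 37 °C, then CellTiter-Glo added for 30 min at room temperature before luminescence reading. Line: DT40 Tdp1-/- complemented with hTDP1; camptothecin omitted.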
# DT40 TDP1 CPT: DT40-hTDP1 cell growth loss with CPT; chicken DT40 Tdp1-/-;hTDP1 cells + 20 nM CPT, ATP luminescence, 48 h; 12% of 420,000 active; Potency, µM (top dose mostly 46.2 µM), without a hit: at the highest dose activity change, negative = growth inhibition, usual class: inhibitors; also: potency is read from the fitted curve at half-maximal effect; nearly all actives have a fitted effect of over 55% in size
#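 Chicken DT40 Tdp1-/- cells stably complemented with human TDP1 were seeded at 400 cells/well in medium containing 20 nM camptothecin, exposed to pin-transferred compounds, and grown at 37 °C for at least 48 hr. Viability was read as ATP luminescence.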
# * = called active by the depositor; ? = inconclusive; . = not tested or not shown; [ ] = another dose, or the depositor's remark. Unless noted, calls follow the shape of the dose curve; as a rule, active = well fitted curve in the direction sought with a large enough effect; inconclusive = small, poorly fitted or top-dose-only effect, or another doubt; inactive = no such curve, though single readings can be large; an effect the other way counts as inactive or inconclusive. % is scaled to controls: 0 for no effect and ±100 for the full control effect.
SMILES,RORgamma inh,Gal4-VP16 FLuc,ELG1 DNA repair,IL-1B inflam inh,DT40 TDP1 no CPT,DT40 TDP1 CPT
O=C(CN1C(=O)COc2ccccc21)N1CCN(c2ccccc2F)CC1,22%,6%,-16%,-7,-22%,-14%
CCOC(=O)C1(Cc2ccccc2)CCCN(Cc2ccccn2)C1 (stereo not drawn),13µM*,-12%,-1%,14,?,?
N#Cc1ccc(C(=O)NC2CCCc3ccccc32)cc1 (stereo not drawn),17%,14%,-6%,6,-27%,-20%
CC(C)N(Cc1ccccc1)C(C)C (tested in a mixture with another compound),13%,5%,.,.,.,.
Cc1ccc(-c2nc(N)sc2C)cc1,-9%,23%,?,?,0%,0%
COC(=O)c1ccc(/C=C(\C#N)c2nc3ccccc3s2)cc1,11%,-10%,?,44,-4%,-13%
O=C(NCc1ccco1)c1ccc(Cn2cc([N+](=O)[O-])cn2)o1,18%,12%,4%,-12,-2%,-7%
C[C@]12c3[nH]c4cc(-c5ccco5)ccc4c3CCN1C(=O)[C@@H](CC(=O)NCc1cccc(C(F)(F)F)c1)C[C@@H]2C(=O)N1CCOCC1,.,.,?,-53*,?,?
O=C(C[C@H]1C[C@H](C(=O)N2CCOCC2)[C@@]2(CCC3CCCC3)c3[nH]c4cc(-c5ccco5)ccc4c3CCN2C1=O)NCc1cccc(C(F)(F)F)c1,.,.,1%,-53*,?,16µM*
O=[N+]([O-])c1ccc(N2CCOCC2)cc1NCc1ccccc1,10%,-1%,?,-7,?,?
CCOc1cccc(=O)c2c(C)n(Cc3ccccc3)c(C)c12,-1%,-13%,?,3,15%,-13%
C=C(C)C1CCC(C)=C1CC(C)(C)/C=N\n1cnnc1 (stereo not drawn),7%,-4%,-15%,13,21µM*,10µM*
CC12C(=O)N(CCC(=O)O)C(=O)C1C1C=CC2C1 (stereo not drawn),-5%,0%,7%,7,-15%,-12%
Cc1nn(C)c(C(=O)NNC(=S)Nc2ccc(F)cc2)c1[N+](=O)[O-],7.9µM*,?,7%,0,-4%,-5%
CC(NC1CCCCC1)C(=O)NN=C(c1ccccc1)c1ccccc1 (stereo not drawn),3%,-13%,0%,-63*,?,?
CCCCCCCCN1C(=O)[C@H](CC(=O)N2CCC(c3ccccc3)CC2)C[C@@]2(C(=O)OC)CC(C)(C)CC=C12,.,.,.,-16,16µM*,?
O=C(Nc1ccc(S(=O)(=O)N2CCCCC2)cc1)C1CCCN(C(=O)c2ccc(Cl)cc2)C1 (stereo not drawn),-29%,-23%,?,2,21µM*,?
O=C(NCCn1cc(SCc2ccccc2F)c2ccccc21)c1cccs1,.,.,.,.,21µM*,?
CCCC(C(=O)NCc1cccc(Cl)c1)N1Cc2ccccc2C1=O (stereo not drawn),.,.,.,.,12µM*,?
CC1CC(=O)N(c2ccc(NCCc3ccc(O)cc3)c([N+](=O)[O-])c2)C1=O (stereo not drawn),?,-26%,-29%,-1,15µM*,16µM*
COc1ccc(CC(=O)N(CCC2=CCCCC2)c2c(N)n(Cc3ccccc3)c(=O)[nH]c2=O)cc1OC,.,.,-1%,-21,-11%,-16%
S=c1[nH]nc(-c2ccccn2)n1/N=C/c1ccc(Br)s1,7.1µM*,7.9µM*,?,28,-8%,5%
COc1ccccc1C(=O)N(Cc1ccccc1)c1ccc(C)cc1,-23%,-20%,15%,?,?,15µM*
CC(C)c1ccc(S(=O)(=O)N2CCC(N3CCN(Cc4ccccc4)C(=O)C3=O)CC2)cc1,.,.,.,.,-21%,?
Cc1c(NC(=O)Nc2ccc(Cl)c(Cl)c2)sc(=S)n1C,.,.,.,-97*,?,26µM*
SMILES,RORgamma inh,Gal4-VP16 FLuc,ELG1 DNA repair,IL-1B inflam inh,DT40 TDP1 no CPT,DT40 TDP1 CPT
Cc1cc(C)n(-c2ccc(C(=O)OCC(=O)Nc3ccc(S(=O)(=O)N4CCCCC4)cc3)cc2)n1,17%,-11%,6%,-12,?,23µM*
Cc1cccc(C)c1NC(=O)C1(C)CCC(=O)N1CCc1c[nH]c2ccccc12 (stereo not drawn),.,.,.,19,-3%,-10%
C[N+]1(C)C[C@@H](O)C[C@@H]1C(=O)[O-],-12%[16.9 µM],-10%[17 µM],.,.,.,.
O=C(NC(c1ccc(Cl)cc1)c1ccsc1)C1CCN(Cc2cccc(C(F)(F)F)c2)CC1 (stereo not drawn),.,.,.,-70*,4.1µM*,4.1µM*
COc1ccc(NC(=S)NCc2ccc3c(c2)cc(C)n3C)cc1,4.5µM*,11µM*,-10%,-9,?,18µM*
Cc1cc(C)c(OCC(=O)N(Cc2ccc(N(C)C)cc2)C2CCS(=O)(=O)C2)c(C)c1 (stereo not drawn),13%,-7%,-11%,-72*,23µM*,-7%
Cc1cc(C)n(-c2nc3cc(Cl)ccc3nc2Nc2ccc(CC(=O)O)cc2)n1,.,.,.,.,-9%,-24%
CCOc1c(Br)cc(C(N)=O)cc1OCc1ccccc1,-17%,2%,-2%,47,-21%,16%
CC(C)c1ccc2oc(-c3cc(N)ccc3O)nc2c1,10µM*,22µM*,?,0,?,?
CN(C)/[N+]([O-])=N/Oc1cc(ON=[N+]([O-])N2CCN(c3ncccn3)CC2)c([N+](=O)[O-])cc1[N+](=O)[O-],21%,24%,.,.,.,.
COc1cccc(OC)c1C(=O)OCC(=O)NCCNC(=O)COC(=O)c1c(OC)cccc1OC,.,.,.,-5,-25%,-14%
O=C(Cc1ccccc1F)Nc1nc(-c2ccc(F)cc2)cs1,?,1%,-12%,-94*,5.8µM*,8.2µM*
O=C(CSC1CC(=O)N(c2ccc(C(=O)O)cc2)C1=O)Nc1ccc2ccccc2c1 (stereo not drawn),-1%,4%,12%,-3,?,?
COc1cc(-c2csc(NC3CCCCC3)n2)cc(OC)c1OC,19%,?,?,-80*,?,?
O=C(NC(NC(=S)Nc1ccccc1O)C(Cl)(Cl)Cl)c1ccco1 (stereo not drawn),?,3%,0%,-8,18µM*,?
COc1ccc(S(=O)(=O)N2CCC(C(=O)N3CCN(c4ccccc4OC)CC3)CC2)cc1,7%,2%,-26%,-12,?,?
CCOc1ccc(NC(=O)C2CCCN(c3nn4c(=O)cc(C)nc4s3)C2)cc1 (stereo not drawn),-14%,0%,-1%,3,-1%,-1%
Cc1ccccc1NC(=S)N(CCN1CCOCC1)Cc1ccccc1F,14µM*,-25%,-2%,4,2%,8%
COc1ccc(NC(=O)C2CCCN(c3cc(C)nc4ncnn34)C2)cc1 (stereo not drawn),?,-12%,10%,-13,-24%,0%
